Test results reported in PubChem BioAssay (Tox21).
“And” between values parts separate entries of the source, which are not always exact repeats. Equal entries are not always repeated. Records with an inconclusive call do not appear. Entries that show only a call come without a potency. Some compounds were tested as several samples or in several runs, with calls that do not always agree. The source made the active and inactive calls. Calls follow the shape of the dose curve; as a rule, active = well fitted curve in the direction sought with a large enough effect in the repeat runs; inconclusive = weak or mixed curves; inactive = no such curve, though single readings can be large; an effect the other way counts as inactive or inconclusive.

Experiment: A CellTox Green Cytotoxicity Assay to monitor cytotoxicity in HEK293 cells - 24 hour (AID 1224875); also: nearly all actives have a fitted effect of over 45% in size
Details: CellTox Green fluorescence; series mostly up to 76.8 µM
Method in brief: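 Fluorescence from a DNA-binding dye excluded by viable cells was measured repeatedly in the same HEK293 wells (600 cells/well) during continuous compound exposure at 37 C. Each assay gives one read point: 0, 8, 16, 24, 32 or 40 h.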
In the case of O=C(O)C(Cl)(Cl)Cl, the Potency is reported as “inactive”. With COc1ccccc1N the Potency was “inactive”. For Oc1cccc2cccnc12, the Potency was “inactive”. With O=P1(N(CCCl)CCCl)NCCCO1 (configuration not stated) the Potency was “inactive”. With CCC(=O)C(CC(C)N(C)C)(c1ccccc1)c1ccccc1 (configuration not stated) the Potency was “inactive”. With CCC[N+]1(C)CCCC1 the Potency was “inactive”. In the case of CCCCCCCCCCn1cc[n+](C)c1, the Potency is reported as “inactive”. In the case of CC(=O)O, the Potency is reported as “inactive”. For CCCCn1cc[n+](C)c1, the Potency was “inactive”. For O=c1[nH]c(=O)n(Cl)c(=O)n1Cl, the Potency was “inactive”. With OCCOc1ccccc1 the Potency was “inactive”. With Nc1ccc(Cl)cc1 the Potency was “inactive”. With CC(Cl)(Cl)C(=O)O the Potency was “inactive”. With Cc1cc(-c2ccc(N)c(C)c2)ccc1N the Potency was “inactive”. In the case of O=S(=O)(O)O, the Potency is reported as “inactive”. With C1CCC(NC2CCCCC2)CC1 the Potency was “inactive”. For COc1ccc(N)cc1, the Potency was “inactive”. With CCCCn1cc[n+](C)c1C the Potency was “inactive”. In the case of CCNc1nc(Cl)nc(NCC)n1, the Potency is reported as “inactive”. In the case of CCCCCCn1cc[n+](C)c1, the Potency is reported as “inactive”. With O=C(O)c1nc(Cl)ccc1Cl the Potency was “inactive”. For O=[N+]([O-])O, the Potency was “inactive”. For O=C(O)CCl, the Potency was “inactive”. With O=C(O)CC(O)(CC(=O)O)C(=O)O the Potency was “inactive”. For O=C(O)C(Cl)Cl, the Potency was “inactive”. In the case of CCCCCCCCn1cc[n+](C)c1, the Potency is reported as “inactive”. With COP(=O)(OC)C(O)C(Cl)(Cl)Cl (configuration not stated) the Potency was “inactive”. In the case of CCC[N+]1(C)CCCCC1, the Potency is reported as “inactive”.

Experiment: A CellTox Green Cytotoxicity Assay to monitor cytotoxicity in HepG2 cells - 16 hour (AID 1224876); also: nearly all actives have a fitted effect of over 45% in size; also: potency is read from the fitted curve at half-maximal effect
Details: CellTox Green fluorescence; series mostly up to 76.8 µM
Method in brief: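 Real-time cytotoxicity: fluorescence of a cell-impermeant cyanine dye binding DNA of dead HepG2 cells, measured repeatedly (0–40 h) during compound exposure at 37 C. Cells seeded 600/well with reagent, dosed after 5 h.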
In the case of O=C(O)C(Cl)(Cl)Cl, the Potency is reported as “inactive”. For COc1ccccc1N, the Potency was “inactive”. With Oc1cccc2cccnc12 the Potency was “inactive and 6.16 µM (active)”. For O=P1(N(CCCl)CCCl)NCCCO1 (configuration not stated), the Potency was “inactive”. For CCC(=O)C(CC(C)N(C)C)(c1ccccc1)c1ccccc1 (configuration not stated), the Potency was “inactive”. With CCC[N+]1(C)CCCC1 the Potency was “inactive”. For CCCCCCCCCCn1cc[n+](C)c1, the Potency was “inactive”. For CC(=O)O, the Potency was “inactive”. In the case of C=CCOC(Cn1ccnc1)c1ccc(Cl)cc1Cl (configuration not stated), the Potency is reported as “inactive”. With CCCCn1cc[n+](C)c1 the Potency was “inactive”. For O=c1[nH]c(=O)n(Cl)c(=O)n1Cl, the Potency was “inactive”. In the case of CCCCCCCCCCCCOS(=O)(=O)O, the Potency is reported as 49 µM (active) and inactive. In the case of OCCOc1ccccc1, the Potency is reported as “inactive”. With Nc1ccc(Cl)cc1 the Potency was “inactive”. In the case of CC(Cl)(Cl)C(=O)O, the Potency is reported as “inactive”. For Cc1cc(-c2ccc(N)c(C)c2)ccc1N, the Potency was “inactive”. With CCCCCCCCCCCCCC[P+](CCCCCC)(CCCCCC)CCCCCC the Potency was 12.4 µM (active) and 22.1 µM (active) and inactive. With O=S(=O)(O)O the Potency was “inactive”. In the case of C1CCC(NC2CCCCC2)CC1, the Potency is reported as “inactive”. With COc1ccc(N)cc1 the Potency was “inactive and 195 nM (active)”. With CCCCn1cc[n+](C)c1C the Potency was “inactive”. With CCNc1nc(Cl)nc(NCC)n1 the Potency was “inactive”. In the case of CCCCCCn1cc[n+](C)c1, the Potency is reported as “inactive”. In the case of O=C(O)c1nc(Cl)ccc1Cl, the Potency is reported as “inactive”. For O=[N+]([O-])O, the Potency was “inactive”. With O=C(O)CCl the Potency was “inactive”. With O=C(O)CC(O)(CC(=O)O)C(=O)O the Potency was “inactive”. With O=C(O)C(Cl)Cl the Potency was “inactive”. For CCCCCCCCn1cc[n+](C)c1, the Potency was “inactive”. With Nc1ccc(-c2ccc(N)c(Cl)c2)cc1Cl the Potency was “inactive and 43.6 µM (active)”. For COP(=O)(OC)C(O)C(Cl)(Cl)Cl (configuration not stated), the Potency was “inactive”. With CCC[N+]1(C)CCCCC1 the Potency was “inactive”.

Experiment: qHTS RealTime-Glo MT Cell Viability Assay in HepG2 cells - 32 hour (AID 1224877); also: nearly all actives have a fitted effect of over 55% in size; also: potency is read from the fitted curve at half-maximal effect
Details: RealTime-Glo luminescence; series mostly up to 76.8 µM
Method in brief: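 Cells + NanoLuc/prosubstrate dispensed (600 cells/well) → 5 h at 37 C/5% CO2 → compounds in DMSO transferred → 40 h incubation at 37 C, luminescence read at 0, 8, 16, 24, 32, 40 h.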
In the case of O=C(O)C(Cl)(Cl)Cl, the Potency is reported as “inactive”. For COc1ccccc1N, the Potency was “inactive”. With Oc1cccc2cccnc12 the Potency was “inactive and 3.09 µM (active)”. In the case of O=P1(N(CCCl)CCCl)NCCCO1 (configuration not stated), the Potency is reported as “inactive”. For CCC(=O)C(CC(C)N(C)C)(c1ccccc1)c1ccccc1 (configuration not stated), the Potency was “inactive”. With CCC[N+]1(C)CCCC1 the Potency was “inactive and 49.3 µM (active)”. With CCCCCCCCCCn1cc[n+](C)c1 the Potency was “inactive”. For CC(=O)O, the Potency was “inactive”. For C=CCOC(Cn1ccnc1)c1ccc(Cl)cc1Cl (configuration not stated), the Potency was “inactive”. With CCCCn1cc[n+](C)c1 the Potency was “inactive and 44.3 µM (active)”. For O=c1[nH]c(=O)n(Cl)c(=O)n1Cl, the Potency was “inactive”. For CCCCCCCCCCCCOS(=O)(=O)O, the Potency was “inactive”. In the case of OCCOc1ccccc1, the Potency is reported as “inactive”. For Nc1ccc(Cl)cc1, the Potency was “inactive”. With CC(Cl)(Cl)C(=O)O the Potency was “inactive”. For Cc1cc(-c2ccc(N)c(C)c2)ccc1N, the Potency was “inactive”. In the case of CCCCCCCCCCCCCC[P+](CCCCCC)(CCCCCC)CCCCCC, the Potency is reported as 11 µM (active) and 19.7 µM (active) and inactive. In the case of O=S(=O)(O)O, the Potency is reported as “inactive”. With C1CCC(NC2CCCCC2)CC1 the Potency was “inactive”. In the case of COc1ccc(N)cc1, the Potency is reported as “inactive”. For CCCCn1cc[n+](C)c1C, the Potency was “inactive and 44.2 µM (active)”. With CCNc1nc(Cl)nc(NCC)n1 the Potency was “inactive”. In the case of CCCCCCn1cc[n+](C)c1, the Potency is reported as “inactive and 50 µM (active)”. With O=C(O)c1nc(Cl)ccc1Cl the Potency was “inactive”. In the case of O=[N+]([O-])O, the Potency is reported as “inactive”. In the case of O=C(O)CCl, the Potency is reported as “inactive”. With O=C(O)CC(O)(CC(=O)O)C(=O)O the Potency was “inactive”. With O=C(O)C(Cl)Cl the Potency was “inactive”. With CCCCCCCCn1cc[n+](C)c1 the Potency was “inactive”. With Nc1ccc(-c2ccc(N)c(Cl)c2)cc1Cl the Potency was “inactive and 49 µM (active)”. With COP(=O)(OC)C(O)C(Cl)(Cl)Cl (configuration not stated) the Potency was “inactive”. For CCC[N+]1(C)CCCCC1, the Potency was “inactive and 34.8 µM (active)”.
